Experimental data as given in the supplement of paper PMC10849652.
Targets with a hit are over-represented here; the source holds about 7,900 in all. About 0.6% of all pairs of compound and target were hits.

Experiments:
Assay in all cases: log2 fold change, soluble protein after heating vs DMSO (PISA); higher = thermal stabilisation; K562 cells, 10 uM, 30 min; active = over 0.2 and 3.5 SD of the protein, either way, in both replicates (recomputed)
ibrutinib = compound: C=CC(=O)N1CCC[C@@H](n2nc(-c3ccc(Oc4ccccc4)cc3)c3c(N)ncnc32)C1 [ibrutinib]
Summary of the method: (§1)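 K562 cells (2×10^6 cells/mL) were treated with 10 μM compound for 30 min, and aliquots were heated for 3 min over 48°C-58°C. Pooled aliquots were extracted in PBS with 0.5% NP-40 at 4°C, and the supernatant after 21,000xg for 90 min was measured by TMTpro 16plex LC-MS/MS with channel sums equalised. Reported thermal stability, relative to control samples and from duplicates, is a log2 fold change.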

ralimetinib = compound: CC(C)(C)Cn1c(N)nc2ccc(-c3[nH]c(C(C)(C)C)nc3-c3ccc(F)cc3)nc21 [ralimetinib]
Summary of the method: as §1

[1] = compound: CC(C)C[C@@H](C=O)NC(=O)[C@H](CC(C)C)NC(=O)[C@H](CC(C)C)NC(=O)OCc1ccccc1
Summary of the method: as §1

[2] = compound: CC1=C(C2=C(C=C1)C(=O)C3=CC=CC=C3N2CCCN)C
Summary of the method: as §1

[3] = compound: CC1=C(C=C(C=C1)NC(=O)C2=CC(=CC=C2)N(C)C)NC(=O)C3=CC=C(C=C3)O
Summary of the method: as §1

vemurafenib = compound: CCCS(=O)(=O)Nc1ccc(F)c(C(=O)c2c[nH]c3ncc(-c4ccc(Cl)cc4)cc23)c1F [vemurafenib]
Summary of the method: as §1

barasertib = compound: CCN(CCCOc1ccc2c(Nc3cc(CC(=O)Nc4cccc(F)c4)[nH]n3)ncnc2c1)CCOP(=O)(O)O [barasertib]
Summary of the method: as §1

[4] = compound: CC(=O)c1cnc2ccc(-c3cc(Cl)c(O)c(Cl)c3)nc2c1N[C@H]1CC[C@H](CN(C)C)CC1
Summary of the method: as §1

[5] = compound: CC(C)(O)CC(=O)NCCn1ccc2ncnc(Nc3ccc(Oc4cccc(C(F)(F)F)c4)c(Cl)c3)c21
Summary of the method: as §1

[6] = compound: CC(C)C1=C2N=C(C=C(N2N=C1)NCC3=CC=CC=C3)NCCCCCCN
Summary of the method: as §1

[7] = compound: CC1=C(C=C(C=C1)NC(=O)C2=CC(=CC=C2)C(C)(C)C#N)NC3=CC4=C(C=C3)N=CN(C4=O)C
Summary of the method: as §1

Nexturastat A = compound: CCCCN(Cc1ccc(C(=O)NO)cc1)C(=O)Nc1ccccc1 [Nexturastat A]
Summary of the method: as §1

givinostat = compound: CCN(CC)Cc1ccc2cc(COC(=O)Nc3ccc(C(=O)NO)cc3)ccc2c1 [givinostat]
Summary of the method: as §1

[8] = compound: CC1=C(C(CC(=O)N1)C2=CC=C(C=C2)C(F)(F)F)C(=O)NC3=C(C=C4C(=C3)C=NN4)F
Summary of the method: as §1

[9] = compound: CC1=CC=C(C=C1)SC2=C3C=C(SC3=CN=C2)C(=O)N
Summary of the method: as §1

[10] = compound: CCCS(=O)(=O)Nc1ccc(F)c(C(=O)c2c[nH]c3ncc(Cl)cc23)c1F
Summary of the method: as §1

[11] = compound: CCCc1cc(C)[nH]c(=O)c1CNC(=O)c1cc(-c2ccnc(N3CCN(C)CC3)c2)cc2c1cnn2C(C)C
Summary of the method: as §1

IRAK-1-4 Inhibitor I = compound: C1COCCN1CCN2C3=CC=CC=C3N=C2NC(=O)C4=CC(=CC=C4)[N+](=O)[O-] [IRAK-1-4 Inhibitor I]
Summary of the method: as §1

pinometostat = compound: CC(C)N(C[C@H]1O[C@@H](n2cnc3c(N)ncnc32)[C@H](O)[C@@H]1O)[C@H]1C[C@@H](CCc2nc3cc(C(C)(C)C)ccc3[nH]2)C1 [pinometostat]
Summary of the method: as §1

[12] = compound: CC1=NC(=CC=C1)C2=C(N=C(N2)C(C)(C)C)C3=CC4=NC=CN=C4C=C3
Summary of the method: as §1

Measured: log2 fold change

TTC26
inactive: ibrutinib 0.035 | ralimetinib 0.204 | [1] -0.211 | [2] 0.062 | [3] 0.116 | barasertib -0.139
active: vemurafenib -0.598

TRIM5 (UniProt Q9C035)
inactive: [4] 0 | ralimetinib 0.094 | [5] -0.045 | [6] -0.176 | [1] 0.391 | [2] 0.047 | [7] -0.063 | [3] -0.197 | Nexturastat A 0.033 | vemurafenib -0.044 | givinostat 0.119

UBE2D1 (UniProt P51668)
Sequence of UniProt P51668 (P51668 whole entry, looked up): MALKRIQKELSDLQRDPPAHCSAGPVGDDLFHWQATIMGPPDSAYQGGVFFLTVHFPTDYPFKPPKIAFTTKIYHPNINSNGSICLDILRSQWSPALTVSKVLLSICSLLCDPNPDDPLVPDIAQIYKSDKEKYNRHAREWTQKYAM
inactive: ibrutinib 0.007 | [4] 0.005 | ralimetinib 0.003 | [6] -0.203 | [1] -0.058 | [8] 0.028 | [2] 0.117 | [7] -0.08 | [3] 0.029 | [9] 0.021 | vemurafenib 0.156 | [10] 0.097 | [11] -0.004 | givinostat -0.035 | barasertib 0.047

WDR4 isoform 3 (UniProt P57081)
inactive: ibrutinib -0.157 | [5] -0.126 | [7] -0.041 | Nexturastat A -0.031 | barasertib 0.08

ULBP1 (UniProt Q9BZM6)
Sequence of UniProt Q9BZM6 (Q9BZM6 whole entry, looked up): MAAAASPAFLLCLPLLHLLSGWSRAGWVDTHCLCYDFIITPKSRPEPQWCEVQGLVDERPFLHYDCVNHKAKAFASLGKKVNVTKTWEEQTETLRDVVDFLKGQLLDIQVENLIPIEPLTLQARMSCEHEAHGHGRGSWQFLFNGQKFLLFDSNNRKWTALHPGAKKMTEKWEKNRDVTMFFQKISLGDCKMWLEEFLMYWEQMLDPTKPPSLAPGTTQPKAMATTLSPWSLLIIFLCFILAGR
active: Nexturastat A 0.428
inactive: [4] -0.038 | ralimetinib -0.058 | [5] -0.132 | [6] 0.112 | [1] 0.006 | [2] 0.009 | [7] -0.088 | [3] 0.023 | [9] -0.014 | vemurafenib 0.051 | [10] 0.053 | [11] 0 | givinostat 0.028

TRPT1 isoform 4 (UniProt Q86TN4)
inactive: IRAK-1-4 Inhibitor I 0.11 | [4] -0.057 | ralimetinib 0.011 | [6] -0.054 | [1] 0.074 | pinometostat 0.033 | [3] 0.136 | [12] -0.008 | [11] 0.029 | givinostat 0.179
active: [7] -1.08

UBXN10 (UniProt Q96LJ8)
Sequence of UniProt Q96LJ8 (Q96LJ8 whole entry, looked up): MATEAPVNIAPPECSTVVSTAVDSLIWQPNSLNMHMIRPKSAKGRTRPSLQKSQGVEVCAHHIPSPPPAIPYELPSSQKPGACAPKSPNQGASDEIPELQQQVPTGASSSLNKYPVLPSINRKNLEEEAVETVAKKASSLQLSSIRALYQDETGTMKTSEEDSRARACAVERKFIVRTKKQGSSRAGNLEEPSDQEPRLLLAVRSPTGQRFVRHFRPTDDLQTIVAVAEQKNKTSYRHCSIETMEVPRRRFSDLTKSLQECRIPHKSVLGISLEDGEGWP
inactive: IRAK-1-4 Inhibitor I 0.027 | ibrutinib 0.054 | ralimetinib -0.045 | [5] -0.145 | [6] -0.017 | [1] 0.038 | pinometostat 0.058 | [8] 0.026 | [2] 0.085 | [7] 0.007 | [3] -0.026 | [9] -0.071 | [12] 0.037 | Nexturastat A 0.107 | vemurafenib -0.264 | [10] -0.024 | [11] -0.115 | givinostat 0.059 | barasertib -0.068

TXNRD1 isoform 7 (UniProt Q16881)
Sequence of UniProt Q16881 (Q16881 whole entry, looked up): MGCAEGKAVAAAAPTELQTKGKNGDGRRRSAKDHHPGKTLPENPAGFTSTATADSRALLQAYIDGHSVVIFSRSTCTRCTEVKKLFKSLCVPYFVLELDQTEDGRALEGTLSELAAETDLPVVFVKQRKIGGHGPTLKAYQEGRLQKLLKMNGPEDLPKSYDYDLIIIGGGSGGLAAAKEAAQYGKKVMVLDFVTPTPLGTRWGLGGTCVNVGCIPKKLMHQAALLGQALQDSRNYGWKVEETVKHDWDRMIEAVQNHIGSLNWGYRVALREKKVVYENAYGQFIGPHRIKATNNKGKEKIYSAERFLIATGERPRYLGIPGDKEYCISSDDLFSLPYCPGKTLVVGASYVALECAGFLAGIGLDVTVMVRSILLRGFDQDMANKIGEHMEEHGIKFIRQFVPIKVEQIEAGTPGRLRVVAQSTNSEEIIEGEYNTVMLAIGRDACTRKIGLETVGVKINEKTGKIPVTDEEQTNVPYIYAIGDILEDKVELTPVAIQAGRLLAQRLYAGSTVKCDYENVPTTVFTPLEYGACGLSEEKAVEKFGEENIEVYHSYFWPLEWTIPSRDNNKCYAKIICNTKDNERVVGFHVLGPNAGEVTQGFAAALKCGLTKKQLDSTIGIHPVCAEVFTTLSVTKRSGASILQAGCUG
inactive: ibrutinib -0.209 | [5] -0.069 | [6] -0.01 | [7] -0.567 | [9] -0.037 | Nexturastat A 0.221 | vemurafenib -0.123 | [10] 0.049 | givinostat 0.403 | barasertib 0.041

TVP23C (UniProt Q96ET8)
Sequence of UniProt Q96ET8 (Q96ET8 whole entry, looked up): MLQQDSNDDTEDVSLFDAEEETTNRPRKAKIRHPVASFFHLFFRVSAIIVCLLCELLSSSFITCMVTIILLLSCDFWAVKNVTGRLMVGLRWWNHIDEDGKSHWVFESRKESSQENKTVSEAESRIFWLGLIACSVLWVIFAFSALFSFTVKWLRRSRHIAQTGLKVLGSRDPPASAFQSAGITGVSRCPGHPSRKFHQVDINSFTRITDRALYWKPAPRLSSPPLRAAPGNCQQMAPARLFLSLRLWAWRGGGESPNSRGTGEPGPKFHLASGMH
inactive: [4] 0.021 | [6] 0.011 | [2] 0.037 | [9] 0.024 | vemurafenib -0.022 | [10] -0.178 | [11] -0.118 | givinostat 0.043

WARS1 (UniProt G3V3P2)
inactive: ibrutinib -0.036 | [7] -0.055 | barasertib -0.255

WARS1 (UniProt G3V227)
inactive: ibrutinib 0.03 | [4] -0.022 | [5] 0.259 | [2] -0.048 | Nexturastat A 0.459 | vemurafenib -0.455 | barasertib 0.004

WDR46, A0A0G2JJL1
inactive: IRAK-1-4 Inhibitor I -0.153 | ibrutinib 0.054 | [5] 0.269 | [6] 0.003 | pinometostat 0.325 | [8] 0.005 | [2] -0.353 | [7] -0.161 | [9] -0.229 | [12] -0.254 | Nexturastat A 0.194 | vemurafenib -0.09 | [10] 0.078 | [11] 0.19 | givinostat 0.15 | barasertib -0.248

WARS1 (UniProt G3V5U1)
inactive: IRAK-1-4 Inhibitor I 0.01 | ibrutinib -0.158 | [5] 0.156 | pinometostat 0.031 | [7] -0.795 | [12] -0.638 | Nexturastat A 0.136 | [11] -0.118 | barasertib -0.007

TOM1 (UniProt O60784)
Sequence of UniProt O60784 (O60784 whole entry, looked up): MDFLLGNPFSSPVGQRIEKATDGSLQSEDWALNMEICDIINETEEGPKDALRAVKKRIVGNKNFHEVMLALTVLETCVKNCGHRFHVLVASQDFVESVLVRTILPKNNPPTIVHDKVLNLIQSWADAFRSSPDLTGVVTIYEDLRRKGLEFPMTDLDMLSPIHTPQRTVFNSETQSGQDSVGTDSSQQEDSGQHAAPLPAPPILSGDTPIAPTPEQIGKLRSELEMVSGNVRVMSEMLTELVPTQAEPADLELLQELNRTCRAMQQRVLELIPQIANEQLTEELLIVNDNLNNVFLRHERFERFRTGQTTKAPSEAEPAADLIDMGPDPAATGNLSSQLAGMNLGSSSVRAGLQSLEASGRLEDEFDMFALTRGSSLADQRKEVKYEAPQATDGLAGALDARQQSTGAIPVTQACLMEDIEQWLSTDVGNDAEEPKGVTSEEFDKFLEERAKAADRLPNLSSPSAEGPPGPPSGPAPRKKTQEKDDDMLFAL
inactive: IRAK-1-4 Inhibitor I 0.058 | ibrutinib 0.093 | [5] -0.087 | [6] -0.22 | pinometostat -0.032 | [2] -0.236 | [7] 0.058 | [12] -0.022 | [11] -0.015 | givinostat -0.09 | barasertib -0.039
active: Nexturastat A 0.504

TUBA4A (UniProt C9JJQ8)
inactive: IRAK-1-4 Inhibitor I -0.203 | ibrutinib -0.076 | pinometostat -0.121 | [2] -0.042 | [7] -0.019 | [9] 0.022 | [12] 0.138 | vemurafenib 0.053 | [10] -0.065 | barasertib 0.136

TMEM104 (UniProt Q8NE00)
inactive: IRAK-1-4 Inhibitor I -0.039 | [4] 0.038 | ralimetinib -0.09 | [5] 0.009 | [1] 0.082 | pinometostat -0.106 | [8] 0.126 | [3] 0.058 | [9] -0.015 | [12] -0.039 | Nexturastat A -0.046 | [10] -0.173 | [11] -0.126 | givinostat -0.012
active: [6] -0.473

UBXN8 (UniProt O00124)
inactive: ibrutinib 0.077 | [4] 0.039 | ralimetinib 0.211 | [5] 0.138 | [1] -0.227 | [2] 0.259 | [7] -0.029 | [3] 0.169 | [9] 0.023 | Nexturastat A 0.334 | vemurafenib 0.089 | [10] -0.024 | barasertib -0.218

UFM1 isoform 2 (UniProt P61960)
active: Nexturastat A -0.36
inactive: ibrutinib 0.025 | [4] 0.052 | [5] 0.018 | [6] -0.013 | [8] 0.026 | [2] 0.035 | [7] 0.004 | [9] -0.01 | vemurafenib -0.13 | [10] 0.001 | [11] 0.127 | givinostat -0.146 | barasertib 0.053

TMEM219 (UniProt Q86XT9)
Sequence of UniProt Q86XT9 (Q86XT9 whole entry, looked up): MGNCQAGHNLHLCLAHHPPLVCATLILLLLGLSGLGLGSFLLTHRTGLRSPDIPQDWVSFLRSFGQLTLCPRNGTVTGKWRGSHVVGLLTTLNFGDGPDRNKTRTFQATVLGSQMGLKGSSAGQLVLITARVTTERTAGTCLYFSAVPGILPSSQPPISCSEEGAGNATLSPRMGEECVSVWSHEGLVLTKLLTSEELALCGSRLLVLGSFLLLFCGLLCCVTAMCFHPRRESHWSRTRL
inactive: ibrutinib 0.115 | [4] 0.083 | [5] -0.015 | [6] 0.007 | [8] 0.031 | [2] -0.134 | [7] 0.021 | [9] 0.02 | Nexturastat A 0.311 | vemurafenib 0.172 | [10] -0.107 | givinostat -0.029 | barasertib -0.187

WARS1 (UniProt G3V339)
inactive: [5] 0.044 | Nexturastat A 0.188

TMEM268 isoform 3 (UniProt Q5VZI3)
Sequence of UniProt Q5VZI3 (Q5VZI3 whole entry, looked up): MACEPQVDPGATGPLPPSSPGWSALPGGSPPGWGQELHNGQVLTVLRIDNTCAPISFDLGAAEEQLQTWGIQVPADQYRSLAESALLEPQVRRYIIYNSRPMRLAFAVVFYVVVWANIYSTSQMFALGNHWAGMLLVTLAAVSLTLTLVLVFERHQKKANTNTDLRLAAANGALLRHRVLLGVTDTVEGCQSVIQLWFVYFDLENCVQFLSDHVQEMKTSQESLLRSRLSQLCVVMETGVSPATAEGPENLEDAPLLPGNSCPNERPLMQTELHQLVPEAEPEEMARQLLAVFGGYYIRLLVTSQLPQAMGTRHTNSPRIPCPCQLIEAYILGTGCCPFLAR
inactive: ibrutinib 0.036 | [4] -0.042 | ralimetinib -0.056 | [5] -0.334 | [6] -0.095 | [1] -0.016 | [8] -0.033 | [2] 0.014 | [7] 0.056 | [3] 0.024 | [9] -0.178 | Nexturastat A 0.124 | [10] 0.083 | [11] 0.18 | givinostat 0.11 | barasertib -0.461

VPS72 isoform 2 (UniProt Q15906)
Sequence of UniProt Q15906 (Q15906 whole entry, looked up): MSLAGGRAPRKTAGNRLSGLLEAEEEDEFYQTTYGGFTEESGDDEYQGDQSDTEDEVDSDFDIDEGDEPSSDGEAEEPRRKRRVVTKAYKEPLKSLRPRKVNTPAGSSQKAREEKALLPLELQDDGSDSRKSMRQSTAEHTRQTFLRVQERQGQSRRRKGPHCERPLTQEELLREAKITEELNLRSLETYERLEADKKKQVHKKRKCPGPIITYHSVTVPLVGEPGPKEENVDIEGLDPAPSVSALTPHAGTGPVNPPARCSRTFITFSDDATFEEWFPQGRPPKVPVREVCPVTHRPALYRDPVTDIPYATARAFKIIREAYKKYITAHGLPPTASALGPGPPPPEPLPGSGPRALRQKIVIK
inactive: ibrutinib 0.119 | [4] 0.033 | ralimetinib -0.122 | [5] -0.177 | [6] 0.133 | [1] -0.117 | [8] -0.092 | [7] -0.051 | [3] 0.196 | [9] 0.05 | Nexturastat A -0.17 | vemurafenib 0.025 | [10] -0.028 | [11] -0.042 | givinostat -0.014 | barasertib 0.001
active: [2] -0.473

XAB2 (UniProt Q9HCS7)
Sequence of UniProt Q9HCS7 (Q9HCS7 whole entry, looked up): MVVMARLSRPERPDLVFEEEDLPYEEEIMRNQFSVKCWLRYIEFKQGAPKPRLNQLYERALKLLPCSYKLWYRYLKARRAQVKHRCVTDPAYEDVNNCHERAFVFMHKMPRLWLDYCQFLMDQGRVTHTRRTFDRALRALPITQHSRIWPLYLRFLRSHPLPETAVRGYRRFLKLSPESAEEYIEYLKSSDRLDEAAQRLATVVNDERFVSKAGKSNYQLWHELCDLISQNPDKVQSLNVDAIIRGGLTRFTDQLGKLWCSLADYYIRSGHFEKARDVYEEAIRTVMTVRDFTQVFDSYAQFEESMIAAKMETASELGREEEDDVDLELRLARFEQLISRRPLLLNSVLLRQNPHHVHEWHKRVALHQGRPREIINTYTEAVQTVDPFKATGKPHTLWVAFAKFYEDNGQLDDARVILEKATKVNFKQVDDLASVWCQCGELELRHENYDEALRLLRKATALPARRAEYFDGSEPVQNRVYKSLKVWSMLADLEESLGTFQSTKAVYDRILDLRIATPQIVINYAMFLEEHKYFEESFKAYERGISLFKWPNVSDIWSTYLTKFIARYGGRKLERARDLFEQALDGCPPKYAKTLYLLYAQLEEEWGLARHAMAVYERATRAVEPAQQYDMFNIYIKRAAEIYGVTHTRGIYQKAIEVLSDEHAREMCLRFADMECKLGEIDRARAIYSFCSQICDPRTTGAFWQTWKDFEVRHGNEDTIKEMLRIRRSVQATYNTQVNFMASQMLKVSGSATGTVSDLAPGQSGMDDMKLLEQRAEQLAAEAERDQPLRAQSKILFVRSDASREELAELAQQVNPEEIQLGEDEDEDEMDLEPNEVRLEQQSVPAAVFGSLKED
inactive: IRAK-1-4 Inhibitor I -0.036 | ralimetinib 0.14 | [5] -0.138 | [1] -0.041 | pinometostat 0.181 | [3] -0.027 | [12] -0.034 | Nexturastat A 0.469 | [11] 0.168

USP48 (UniProt Q86UV5)
Sequence of UniProt Q86UV5 (Q86UV5 whole entry, looked up): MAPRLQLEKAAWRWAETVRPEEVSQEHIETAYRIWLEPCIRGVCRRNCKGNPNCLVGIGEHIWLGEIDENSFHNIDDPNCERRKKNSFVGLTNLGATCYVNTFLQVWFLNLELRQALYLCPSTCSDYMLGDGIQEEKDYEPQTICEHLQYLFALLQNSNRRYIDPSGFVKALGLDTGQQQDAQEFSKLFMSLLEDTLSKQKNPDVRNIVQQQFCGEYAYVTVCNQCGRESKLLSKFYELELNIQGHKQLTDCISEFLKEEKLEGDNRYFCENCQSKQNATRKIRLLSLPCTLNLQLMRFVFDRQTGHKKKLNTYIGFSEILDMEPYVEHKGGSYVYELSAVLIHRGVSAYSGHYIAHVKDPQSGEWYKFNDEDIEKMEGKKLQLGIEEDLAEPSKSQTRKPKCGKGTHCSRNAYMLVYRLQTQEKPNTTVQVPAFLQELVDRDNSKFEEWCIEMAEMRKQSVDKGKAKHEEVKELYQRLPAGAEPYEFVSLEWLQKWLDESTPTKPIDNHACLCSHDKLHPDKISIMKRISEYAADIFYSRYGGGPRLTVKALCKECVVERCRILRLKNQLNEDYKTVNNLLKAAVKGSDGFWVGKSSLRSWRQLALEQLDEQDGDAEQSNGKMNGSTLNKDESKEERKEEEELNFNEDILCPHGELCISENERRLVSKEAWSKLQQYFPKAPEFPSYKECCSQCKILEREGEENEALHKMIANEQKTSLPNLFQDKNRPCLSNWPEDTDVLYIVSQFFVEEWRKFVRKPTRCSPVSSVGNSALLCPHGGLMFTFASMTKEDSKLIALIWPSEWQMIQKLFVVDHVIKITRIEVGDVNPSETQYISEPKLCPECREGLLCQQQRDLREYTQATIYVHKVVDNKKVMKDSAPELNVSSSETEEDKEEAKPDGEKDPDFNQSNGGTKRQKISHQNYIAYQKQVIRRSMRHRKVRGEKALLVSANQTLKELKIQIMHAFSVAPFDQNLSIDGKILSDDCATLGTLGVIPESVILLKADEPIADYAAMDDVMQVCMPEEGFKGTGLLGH
inactive: ibrutinib -0.07 | [6] -0.246 | [8] 0.05 | [7] -0.096 | [11] -0.232 | givinostat 0.237 | barasertib 0.252

XIAP (UniProt P98170)
inactive: ibrutinib -0.076 | [4] -0.105 | [5] -0.157 | [6] -0.05 | [8] 0 | [2] -0.002 | [7] -0.047 | [9] -0.045 | Nexturastat A -0.045 | vemurafenib 0.035 | [10] 0 | [11] -0.049 | givinostat 0.019 | barasertib 0

UBE2J2 isoform 3 (UniProt Q8N2K1)
inactive: ibrutinib 0.086 | [4] -0.017 | [5] -0.019 | [6] -0.185 | [2] 0.02 | [7] -0.085 | [9] 0.024 | Nexturastat A 0.028 | vemurafenib 0.214 | [10] -0.027 | givinostat 0.009 | barasertib 0.006

TUT4 (UniProt Q5TAX3)
inactive: IRAK-1-4 Inhibitor I 0.078 | ibrutinib -0.029 | ralimetinib 0.07 | [5] 0 | [6] -0.219 | [1] 0.086 | pinometostat 0.059 | [8] 0.158 | [2] 0.104 | [7] -0.124 | [3] -0.106 | [9] -0.081 | [12] -0.121 | Nexturastat A 0.449 | vemurafenib -0.129 | [10] -0.008 | [11] -0.124 | givinostat 0.069 | barasertib 0.027
